Most compounds without a hit are left out; they make up all but 32% or so of the library.
CYP2C9 inh = human CYP2C9 inhibition. P11712. CYP2C9 Supersomes, luciferin-H conversion, luminescence. inhibition, % at 5 µM. 20% of 96,000 active. AID 777;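 active means blocking of liver enzyme CYP2C9 beyond about 50% at 5 µM, limit read from the data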
CYP2C9 activ = increases human cytochrome P450 2C9 activity; P11712; recombinant CYP2C9, luciferin-H conversion, luminescence; active compounds read high; factor 1 = untreated enzyme, 0 = blocked; activation factor at 5 µM; 1.4% of 96,000 active;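 active means activation factor of 2 or more for CYP2C9 at a 5 µM dose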;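 further: 0 = sulfaphenazole-blocked wells and 1 = vehicle-only wells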
PostGolgi yeast = growth inhibition of a yeast mutant, post-Golgi transport screen; post-Golgi transport phenotypic cell assay; inhibition, % at 10 µM; 0.9% of 98,000 active; AID 739;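 further: yeast cells grown in 1536-well plates; yeast grown about 18 h at 30C before absorbance read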
CYP2C19 inh = blocks human cytochrome P450 2C19 | inhibition, % at 5 µM | 21% of 96,000 active | P33261 | CYP2C19 Supersomes, luciferin-H EGE luminescence, 30 min;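 active means CYP2C19 inhibition above a set limit at 5 µM in the primary screen, cut at about 50% in these data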;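 further: plate controls were negative control wells for no effect and 2.5 mM tranylcypromine positive control for full effect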
Target sequence (P33261 whole entry, looked up): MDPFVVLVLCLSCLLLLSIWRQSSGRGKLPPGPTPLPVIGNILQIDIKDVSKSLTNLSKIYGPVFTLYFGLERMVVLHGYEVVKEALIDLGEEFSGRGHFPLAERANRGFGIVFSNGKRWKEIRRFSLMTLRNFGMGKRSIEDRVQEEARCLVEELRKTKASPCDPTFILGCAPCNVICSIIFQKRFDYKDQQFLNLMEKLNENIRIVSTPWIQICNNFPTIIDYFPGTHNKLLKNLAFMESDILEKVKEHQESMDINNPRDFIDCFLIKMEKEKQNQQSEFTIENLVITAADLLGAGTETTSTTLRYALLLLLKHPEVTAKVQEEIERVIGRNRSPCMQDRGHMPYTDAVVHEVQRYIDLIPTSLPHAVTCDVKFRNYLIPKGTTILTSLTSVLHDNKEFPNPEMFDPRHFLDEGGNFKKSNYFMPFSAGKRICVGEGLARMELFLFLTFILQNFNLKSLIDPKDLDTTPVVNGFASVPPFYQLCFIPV
CYP2C19 activ = cytochrome P450 2C19 (human) activation; recombinant CYP2C19, luciferin-H EGE luminescence; active compounds read high; 0 = fully inhibited enzyme, 1 = untreated enzyme; P33261; activation factor at 5 µM; 96,000 tested, under 10 active; AID 1025;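 active means activation factor of at least 2 at 5 µM in the primary screen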;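 further: 0 = wells with 2.5 mM tranylcypromine and 1 = vehicle-only wells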
PostGolgi ctrl = inhibits growth of the yeast control strain | efflux-deficient yeast background strain, growth absorbance A615, 16 h | inhibition, % at 10 µM | 5% of 98,000 active | AID 738
Numbers without * were called inactive; . = no result given. Unless noted, no stated cut-off is given here; in the data, active means inhibition above about 30%; inactive means the rest.

SMILES	CYP2C9 inh	CYP2C9 activ	PostGolgi yeast	CYP2C19 inh	CYP2C19 activ	PostGolgi ctrl
Nc1ccc(SC(F)(F)F)cc1C(=O)c1ccccc1	33	0.7	-8	32	0.7	16
O=S(=O)(Nc1cccnc1)c1ccc(Cl)c(C(F)(F)F)c1	57*	0.4	1	72*	0.3	12
Cc1ccccc1C(=O)Nc1ccc2nc3n(c(=O)c2c1)CCC3	-4	1	-5	-14	1.1	15
CCOC(=O)C1=C(C)N=C2c3ccccc3C(=O)C2C1c1ccccc1 (stereo not drawn)	56*	0.4	1	17	0.8	12
Cc1ccc(C)c(-n2ccnc2SCC(=O)O)c1	59*	0.4	-1	4	1	-5
Cn1c(Br)nc2c1c(=O)n(CC(O)COc1ccccc1)c(=O)n2C (stereo not drawn)	11	0.9	-3	86*	0.1	15
O=C(CSc1ncn[nH]1)Nc1cccc2ccccc12	-6	1.1	-17	9	0.9	-9
O=C(NCCC1=CCCCC1)C(c1ccccc1)c1ccccc1	24	0.8	2	11	0.9	14
COC(=O)c1ccc(N2CCOCC2)c(F)c1	42	0.6	19	36	0.6	12
COc1ccc(S(=O)(=O)N(CCc2ccccc2)CC(=O)O)cc1C	73*	0.3	-4	62*	0.4	-3
COCCCNC(=O)c1ccccc1Oc1ccccc1	19	0.8	14	26	0.7	0
O=C(NC(=S)Nc1cccc(Cl)c1N1CCCCC1)c1ccco1	36	0.6	22	6	0.9	37*
COc1ccc(NC(=O)C2CC(=O)N(C)C(=Nc3ccc4c(c3)OCO4)S2)cc1 (stereo not drawn)	.	.	4	.	.	12
CCC(NC(=O)NCCCn1ccnc1)(C(F)(F)F)C(F)(F)F	85*	0.2	0	97*	0	12
COc1cccc(CNc2ccc(N3CCCCC3)cc2)c1OC	-150	2.5*	-2	80*	0.2	1
O=C(CN1CCN(c2ccccn2)CC1)Nc1ccc(Oc2ccccc2)cc1	53*	0.5	58*	22	0.8	2
CCOC(=O)Cn1c(S(=O)(=O)Cc2ccccc2)nc2ccccc21	4	1	1	35	0.6	8
CCOc1cccc(NC(=O)CSc2nc(C)c3c(c2C#N)CCCC3)c1	16	0.8	-6	14	0.9	-1
CC(C)NC(=O)c1cnc(N2CCN(c3ccccn3)CC2)c2ccccc12	35	0.6	14	20	0.8	7
CN(Cc1nc(-c2ccccn2)no1)S(=O)(=O)c1ccc(Br)cc1	61*	0.4	-7	61*	0.4	10
COc1cc2nc(SCc3ccc(F)cc3)n(Cc3cccs3)c(=N)c2cc1OC	55*	0.4	14	2	1	9
CCn1cc(C(=O)C(F)(F)F)c2ccccc21	-131	2.3*	13	7	0.9	0
CN(C(=O)CN1CCC(NC(=O)C2CCCCC2)CC1)C1CCCCC1	0	1	-1	2	1	2
O=c1c2cc(Br)ccc2[nH]c(=S)n1Cc1cccnc1	12	0.9	-4	26	0.7	9
Cc1cc(C(F)F)n2ncc(C(=O)NCCc3ccc(Cl)cc3)c2n1	39	0.6	3	85*	0.2	49*
SMILES	CYP2C9 inh	CYP2C9 activ	PostGolgi yeast	CYP2C19 inh	CYP2C19 activ	PostGolgi ctrl
Cc1c2c([n+]3n1CCC3)CC(C)(C)CC2=O	-16	1.2	1	-20	1.2	8
COc1ccc(NC(=O)C2CC(=O)OC23CCOC(C)(C)C3)cc1 (stereo not drawn)	15	0.8	0	57*	0.4	-4
COc1cccc(-n2nnnc2SCC(=O)NCCc2ccccc2)c1	13	0.9	3	93*	0.1	16
N#Cc1nc(COc2ccc(-c3ccccc3)cc2)oc1NCCCN1CCOCC1	49	0.5	78*	23	0.8	16
Cc1cn(C2CC3OCC3O2)c(=O)[nH]c1=O (stereo not drawn)	3	1	-6	-1	1	24
Cn1cnnc1SCC(=O)Nc1sc2c(c1C#N)CCCCC2	.	.	-2	.	.	1
COC(=O)NCCOc1nc(N(C)C)nc(N(C)C)n1	-2	1	-6	0	1	8
O=C(COC(=O)c1ccc(N2CCCC2=O)cc1)NCc1ccco1	14	0.9	-7	-3	1	-3
